Data on 40 molecules can be found in PubChem BioAssay (NCATS).

Active and inactive are the calls of the source. Calls come from the whole dose curve; as a rule, active = well fitted curve in the direction sought with a large enough effect; inconclusive = small, poorly fitted or top-dose-only effect, or effect the other way, or another doubt; inactive = no such curve, though single readings can be large or run the other way.

A short description of the assay: Inducers of the Endoplasmic Reticulum Stress Response (ERSR) in human glioma: Validation (AID 504836). Conditions: human glioma cells, ER stress response reporter; series mostly up to 38.3 µM. An excerpt:
Primary protein unfolding takes place for many diseases, including diabetes and hypoxia, , and triggers a reaction in the cells called ER stress response (ERSR). ). ERSR is designed as a repair mechanism, but ultimately leads to cell death via apoptosis if conditions triggering protein unfolding persist (1). The molecular clue to ERSR activation is the enhancement of the expression of key molecular chaperones, including the glucose regulated protein (GRP) 78. GRP78 is the main sensor for protein folding and the main actuator of the ERSR.
In a collaboration between the Southern Research Institute and the NIH Chemical Genomics Center, a cell based screen was developed that reliably uses GRP78 as a sensor to identify small molecules as inducers of ERSR. In resting conditions, GRP78 binds proteins and acts as a natural repressor. Once unfolded proteins are present in the ER, GRP78 releases some of the repressors and binds to the unfolded proteins. The release of the repressors executes the ERSR program. Using a human glioma cell line in a miniaturized, luminescent format, a high-throughput screen was developed to identify actuators of the ERSR.
(1) Soboloff, J. and S. A. Berger (2002). "Sustained ER Ca2+ depletion suppresses protein synthesis and induces activation-enhanced cell death in mast cells." J Biol Chem 277(16): 13812-20.
NIH Chemical Genomics Center [NCGC]
NIH Molecular Libraries Probe Centers Network [MLPCN]
Assay Submitter (PI): Maurizio Grimaldi, Southern Research Institute
Stable transfected human glioma cell line, U87-MG, are dispensed at density 1000 cells/well into Greiner white solid bottom 1536-well assay plates. Compounds are transferred via Kalypsys pin tool equipped with 1536-pin array (10nl slotted pins, V&P Scientific, San Diego, CA). The assay plates will be incubated for 16 hours and developed by adding appropriate quantities of the Promega Bright Glo reagent. The plates will be incubated at room temperature for 10 minutes prior to being transferred into a ViewLux high-throughput CCD imager (PerkinElmer), wherein end-point measurements of luminescence are acquired.
On to `O=C1O/C(=C/Br)CCC1c1cccc2ccccc12` (stereo not given), for which the molecule was classed as inactive.
The value for `NCCCC(=O)O` was “inactive”; that for `CC(=O)SCC[N+](C)(C)C` was “inactive”; that for `CC[C@@H]1Cc2cc(O)ccc2C2=C1c1ccc(O)cc1C[C@H]2CC` was “inactive”.
Take `CCN1C(=O)C=CC1=O`: the molecule was called inactive.
Regarding `O=C1NC(=O)/C(=C/c2ccc3c(c2)OC(F)(F)O3)S1`, the result was inactive.
With `CC(C)NC[C@H](O)c1ccc(O)c(O)c1`, the result was inactive.
As to `O=C(c1ccc2c(c1)OCCO2)N1CCCCC1`, the call was inactive.
Take `CCCCCCCCCCCCCCCCCC(=O)OC(CC(=O)O)C[N+](C)(C)C` (stereo not given): the molecule was classed as inactive.
As for `CC[N+](CC)(CC)CC(=O)Nc1c(C)cccc1C`, the outcome was inactive.
As to `c1ccc(C(NCc2cccnc2)(c2ccccc2)c2ccccc2)cc1`, the outcome was inactive.
As for `O=c1cc(-c2ccccc2F)[nH]c2cc3c(cc12)OCO3`, the entry is “inactive”.
Regarding `CCCn1c(=O)c2c(ncn2C)n(CCC)c1=O`, the call was inactive.
For `C=CCN1CCc2c(cc(O)c(O)c2Br)[C@@H](c2ccccc2)C1`, the outcome was inactive.
As for `O=c1[nH]c2cc(Cl)c(Cl)cc2[nH]c1=O`, the entry is “inactive”.
For the molecule `N#C/C(=C\c1ccc(O)c(O)c1)C(=O)c1ccc(O)c(O)c1`, the result was inactive.
On to `C[C@H](NC(=O)/C(C#N)=C/c1ccc(O)c(O)c1)c1ccccc1`, for which the molecule was called inactive.
As for `CNCC[C@H](Oc1ccc(C(F)(F)F)cc1)c1ccccc1`, the molecule was classed as inactive.
As for `CCN(CC)CCNC(=O)c1ccc(NS(C)(=O)=O)cc1`, the entry is “inactive”; as for `NC(N)=NCc1cccc(I)c1`, “inactive”; as for `N#C/C(=C\c1ccc(-c2cc(Cl)ccc2Cl)o1)C(=O)Nc1cccc2ncccc12`, “inactive”.
For `N[C@@H](CCCC(=O)O)C(=O)O`, the molecule was called inactive.
As for `C[N+](C)(C)CCO`, the entry is “inactive”; as for `O=C(O)/C=C/c1ccc(O)c(O)c1`, “inactive”; as for `C=CC(=O)c1ccc(CCCCCC)cc1`, “inactive”.
For the molecule `CCOC(=O)C1=C(C)NC(C)=C(C(=O)OCC)C1c1c(F)c(F)c(F)c(F)c1F`, the molecule was called inactive.
Regarding `CC(N)(Cc1ccc(O)c(O)c1)C(=O)O` (stereo not given), the molecule was called inactive.
As to `CCCCCCCCCCCCCCCC(=O)OC(CC(=O)O)C[N+](C)(C)C` (stereo not given), the molecule was classed as inactive.
As for `Cc1cc2c(cc1Cl)N(C(=O)Nc1ccnc3ccccc13)CC2`, the entry is “inactive”; as for `Nc1ncnc2c1nc(Br)n2C1OC2COP(=O)(O)O[C@@H]2C1O` (stereo not given in full), “inactive”; as for `N[C@H](C(=O)O)[C@H]1C[C@@H]1C(=O)O`, “inactive”.
In the case of `Cc1cccc(C2CN(C)CCc3c2cc(O)c(O)c3Cl)c1` (stereo not given), the molecule was called inactive.
Turning to `NC1CCN(O)C1=O` (stereo not given), the result was inactive.
Regarding `NCCCCN=C(N)N`, the molecule was classed as inactive.
As for `CN1CCC2(CCN3CCc4c(oc5ccccc45)C3C2)N(C)C1=O` (stereo not given), the entry is “inactive”; as for `CN(C)c1cc2c(Nc3ccc4c(cnn4Cc4ccccc4)c3)ncnc2cn1`, “inactive”.
The value for `NOCC(=O)O` was “inactive”; that for `COC(=O)C1=C(C)NC(C)=C([N+](=O)[O-])C1c1ccccc1C(F)(F)F` (stereo not given) was “inactive”; that for `Cc1nn(-c2ccccc2)c(C)c1/C=N/N1CCN(Cc2ccccc2)CC1` was “inactive”.
Regarding `N[C@@H](CS(=O)O)C(=O)O`, the molecule was classed as inactive.
